The values that follow come from PubChem BioAssay (EPA / NIEHS).

Inconclusive results are not listed. Calls of active or inactive are those of the source. Rule for the calls, unless noted: active = hit-call score of the fitted dose curve at least 0.9, where 1 is the maximum; inconclusive = response in the unintended direction; inactive = score below 0.9.

For assay [1], the target named is Bile acid receptor (Homo sapiens) (UniProt Q96RI1). Description: ATG_IR1_CIS: Attagene CIS-FACTORIAL HepG2 Assay for human Nuclear Receptor Subfamily 1 Group H Member 4 (NR1H4), IR1 submotif (AID 2282946; active = hit-call score of the fitted dose curve at least 0.9, where 1 is the maximum; inactive = score below 0.9). The settings on record: IR1 reporter transcription, actives raise or lower the signal. In short, it runs like this:
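Readout: reporter transcript levels by RT-PCR with fluorescent capillary electrophoresis, from HepG2 cells transiently transfected with multiplexed cis-regulated reporters and dosed 24 h. Gain- or loss-of-signal fitted versus DMSO negative control.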

For assay [2], the target named is Nuclear receptor subfamily 1 group I member 3 (Homo sapiens) (UniProt Q14994). Description: ATG_CAR_TRANS: Attagene TRANS-FACTORIAL HepG2 Assay for human Constitutive Androstane Receptor (CAR) (AID 2282969).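 Note: activators raise reporter mRNA above DMSO so AC50 marks induction.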 The settings on record: HepG2 Attagene TRANS-FACTORIAL CAR reporter. In short, it runs like this: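 Steps: transient transfection of HepG2 with multiple GAL4-UAS reporter units; 24 h compound incubation; RNA isolation, RT-PCR, 6-FAM primer extension, HpaI digest; capillary electrophoresis. Gain-of-signal relative to DMSO negative control.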

The target of assay [3] is Glucocorticoid receptor (Homo sapiens) (UniProt P04150). Description: ATG_GR_TRANS: Attagene TRANS-FACTORIAL HepG2 Assay for human Glucocorticoid Receptor (GR) (AID 2282978).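 Note: activators score as hits since higher reporter transcript over DMSO is fitted.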 The conditions noted are these: HepG2 Attagene TRANS GR reporter, mRNA transcription. In short, it runs like this:
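In this trans-factorial format, exogenous NR-GAL4 chimeric proteins in transfected HepG2 cells regulate GAL4-UAS reporter transcription. After 24 h treatment, reporter mRNA induction relative to DMSO is read by RT-PCR and capillary electrophoresis.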

Assay [4] deals with Nuclear receptor subfamily 4 group A member 2 (Homo sapiens) (UniProt P43354). Description: ATG_NURR1_TRANS: Attagene TRANS-FACTORIAL HepG2 Assay for human Nuclear Receptor Related Protein 1 (NURR1) (AID 2282985). The conditions noted are these: HepG2 Attagene TRANS reporter, mRNA readout. In short, it runs like this:
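Chimeric NR-Gal4 proteins were expressed in human HepG2 cells bearing GAL4-UAS reporter units, and induced reporter mRNA was quantified 24 h post-dosing by RT-PCR and capillary electrophoresis.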

Assay [5] concerns the target human Peroxisome Proliferator-activated Receptor delta (PPARd), PPARD (gene 5467) (UniProt Q03181). Description: ATG_PPARd_TRANS: Attagene TRANS-FACTORIAL HepG2 Assay for human Peroxisome Proliferator-activated Receptor delta (PPARd) (AID 2283002). The essentials:
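HepG2 cells transiently transfected with multiplexed GAL4-UAS reporter units and exogenous chimeric NR-Gal4 proteins; 24 h compound exposure. Reporter mRNA measured by RT-PCR, 6-FAM labelling, HpaI digestion and capillary electrophoresis; gain of signal versus DMSO.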

Assay [6] in a line: ATG_XTT_Cytotoxicity: Cytotoxicity Assessment in the Attagene TRANS-FACTORIAL HepG2 Assay (AID 2283584). In short, it runs like this:
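XTT readout of cell number in transfected HepG2 cells, 24 h post-dosing; DMSO serves as negative control and baseline, with activity taken as loss of viability signal.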

Assay [7] in a line: TOX21_p53_BLA_p3_viability: Viability Assessment in the Tox21 HCT-116 p53 Agonism Beta-lactamase Assay, Phase 3 (AID 2283593).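 Note: cells exposed to compound for 16 h before reading.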 The essentials:
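HCT-116 cells (4000/well) rested 5 h at 37C, then got DMSO compounds by pin tool (217-fold dilution) for 16 h at 37C, 5% CO2. After the bla read, CellTiter-Glo was added and luminescence read at 30 min, room temperature.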

Assay [8] addresses Nuclear receptor subfamily 1 group I member 2 (Homo sapiens) (UniProt O75469). Description: ATG_PXR_TRANS: Attagene TRANS-FACTORIAL HepG2 Assay for human Pregnane X Receptor (PXR) (AID 2283008). In short, it runs like this: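 Multiplexed TRANS reporter panel in HepG2; this component tracks PXR-Gal4-driven reporter mRNA after 24 h dosing, measured by RT-PCR with capillary electrophoresis fluorescence, fitted against DMSO.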

The target of assay [9] is human RAR-related Orphan Receptor beta (RORb), RORB (gene 6096) (UniProt Q92753). Description: ATG_RORb_TRANS: Attagene TRANS-FACTORIAL HepG2 Assay for human RAR-related Orphan Receptor beta (RORb) (AID 2283010). In short, it runs like this:
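HepG2, transient MRTU transfection (GAL4-UAS reporters, exogenous NR-Gal4 chimeras); 24 h compound exposure; total RNA → RT-PCR → 6-FAM primer extension → HpaI digest → CE fluorescence. Positive direction vs DMSO baseline.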

The target of assay [10] is human RAR-related Orphan Receptor gamma (RORg), RORC (gene 6097) (UniProt P51449). In words: ATG_RORg_TRANS: Attagene TRANS-FACTORIAL HepG2 Assay for human RAR-related Orphan Receptor gamma (RORg) (AID 2283011).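 For AC50: potency for induction of reporter transcripts above DMSO so activators.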 In short, it runs like this:
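Transient MRTU transfection of HepG2 (TRANS format, exogenous NR-Gal4 chimera). 24 h dosing. Total RNA → oligo(dT) RT → PCR → 6-FAM labelling → HpaI cut → CE. Gain vs DMSO.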

In assay [11] the target is Retinoic acid receptor RXR-alpha (Homo sapiens) (UniProt P19793). In words: ATG_RXRa_TRANS: Attagene TRANS-FACTORIAL HepG2 Assay for human Retinoid X Receptor alpha (RXRa) (AID 2283012). The essentials: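 Read-out: fluorescent reporter-transcript fragments quantified by capillary electrophoresis after RT-PCR. Transiently transfected HepG2 cells carrying GAL4-UAS reporters and NR-GAL4 chimeras were exposed to chemical for 24 h; activity scored as increase over DMSO.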

The target in assay [12] is Retinoic acid receptor alpha (Homo sapiens) (UniProt P10276). In words: ATG_DR5_RAR_CIS: Attagene CIS-FACTORIAL HepG2 Assay for human Retinoic Acid Receptor Alpha (RARE), DR5 submotif (AID 2282934; active = hit-call score of the fitted dose curve at least 0.9, where 1 is the maximum; inactive = score below 0.9). The settings on record: HepG2 Attagene cis-factorial RARE DR5 reporter, mRNA; actives raise or lower the signal. In short, it runs like this: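 HepG2 cells transiently transfected with multiplexed reporter units under cis (DR5 RARE) promoters, so endogenous transcription factor activity is measured. After 24 h compound exposure, reporter mRNA is quantified by RT-PCR with fluorescent labelling and capillary electrophoresis; bidirectional fitting versus DMSO.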

Assay [13] addresses human Vitamin D Receptor (VDR), VDR (gene 7421) (UniProt P11473). Description: ATG_VDR_TRANS: Attagene TRANS-FACTORIAL HepG2 Assay for human Vitamin D Receptor (VDR) (AID 2283022). In short, it runs like this: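 RT-PCR/capillary electrophoresis read-out of reporter mRNA induction in transiently transfected HepG2; 24 h dosing; chimeric NR-Gal4 (TRANS format); gain-of-signal fit against DMSO baseline.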

A short description of assay [14]: ATG_PPRE_CIS: Attagene CIS-FACTORIAL HepG2 Assay for human Peroxisome Proliferator-activated Response Element (PPRE) (AID 2282958; active = hit-call score of the fitted dose curve at least 0.9, where 1 is the maximum; inactive = score below 0.9). The conditions noted are these: HepG2 PPRE cis-element reporter, Attagene transcription factor profiling; actives raise or lower the signal. The essentials:
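Cells are first transfected transiently with the multiplexed reporter library, then dosed for 24 h. Total RNA is reverse-transcribed, amplified, fluorescently end-labeled and HpaI-cut before capillary electrophoresis; activity is fitted bidirectionally against DMSO controls.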

Assay [15] in a line: ATG_M_19_TRANS: Attagene TRANS-FACTORIAL HepG2 Assay for M19 Transcription Factor (Internal Marker) (AID 2282974). The settings on record: HepG2 Attagene TRANS-FACTORIAL M19 internal marker reporter. The essentials: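 Cells: human HepG2, transiently transfected with multiplexed reporter transcription units. Exposure: 24 h. Detection: RT-PCR of reporter mRNA with capillary electrophoresis. Analysis: gain-of-signal vs DMSO.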

Assay [16] addresses Oxysterols receptor LXR-alpha (Homo sapiens) (UniProt Q13133). In words: ATG_LXRa_TRANS: Attagene TRANS-FACTORIAL HepG2 Assay for human Liver X Receptor alpha (LXRa) (AID 2282980). The conditions noted are these: HepG2 Attagene TRANS reporter, LXRa transactivation. In short, it runs like this: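 Read-out: reporter transcript levels by RT-PCR plus capillary electrophoresis, fluorescence intensity. Transiently transfected HepG2, exogenous NR-GAL4 chimera, GAL4-UAS reporters; 24 h compound exposure. Activity = increase over DMSO negative control.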

Assay [17] has as its target human Peroxisome Proliferator-activated Receptor alpha (PPARa), PPARA (gene 5465) (UniProt Q07869). Description: ATG_PPARa_TRANS: Attagene TRANS-FACTORIAL HepG2 Assay for human Peroxisome Proliferator-activated Receptor alpha (PPARa) (AID 2283001).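 For AC50: potency for gain of reporter signal over DMSO so agonist or activator.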 In short, it runs like this: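 Exposure: 24 h, transiently transfected HepG2 cells. Endpoint: GAL4-UAS reporter mRNA, RT-PCR with capillary electrophoresis fluorescence. Baseline: DMSO; increases fitted.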

The nature of assay [18]: CCTE_Harrill_HTTr_Viability_MCF7: CCTE's 6-hour Cell Viability Assessment for the High-Throughput Transcriptomics (HTTr) Platform, in MCF-7 cells cultured in DMEM + 10% fetal bovine serum, Harrill Lab (AID 2284010; active = hit-call score of the fitted dose curve at least 0.9, where 1 is the maximum; inactive = score below 0.9). In short, it runs like this:
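PI exclusion, high-content imaging; 8-pt dilution series, 6 h exposure; bidirectional fit vs DMSO (neg. ctrl/baseline); gain of signal = loss of membrane integrity.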

Assay [19] in a line: CCTE_Harrill_HTTr_Apoptosis_MCF7: CCTE's 6-hour Apoptosis Assessment for the High-Throughput Transcriptomics (HTTr) Platform, in MCF-7 cells cultured in DMEM + 10% fetal bovine serum, Harrill Lab (AID 2284011; active = hit-call score of the fitted dose curve at least 0.9, where 1 is the maximum; inactive = score below 0.9). In short, it runs like this:
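Read-out: CellEvent Caspase 3/7 Green signal by high content imaging, gain-of-signal indicating apoptosis. MCF-7 cells, DMEM + 10% FBS, eight-point dilution series, 6 h exposure. Curves fitted bidirectionally relative to DMSO negative control.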

Sequence of Bile acid receptor (Homo sapiens) (Q96RI1 whole entry, looked up): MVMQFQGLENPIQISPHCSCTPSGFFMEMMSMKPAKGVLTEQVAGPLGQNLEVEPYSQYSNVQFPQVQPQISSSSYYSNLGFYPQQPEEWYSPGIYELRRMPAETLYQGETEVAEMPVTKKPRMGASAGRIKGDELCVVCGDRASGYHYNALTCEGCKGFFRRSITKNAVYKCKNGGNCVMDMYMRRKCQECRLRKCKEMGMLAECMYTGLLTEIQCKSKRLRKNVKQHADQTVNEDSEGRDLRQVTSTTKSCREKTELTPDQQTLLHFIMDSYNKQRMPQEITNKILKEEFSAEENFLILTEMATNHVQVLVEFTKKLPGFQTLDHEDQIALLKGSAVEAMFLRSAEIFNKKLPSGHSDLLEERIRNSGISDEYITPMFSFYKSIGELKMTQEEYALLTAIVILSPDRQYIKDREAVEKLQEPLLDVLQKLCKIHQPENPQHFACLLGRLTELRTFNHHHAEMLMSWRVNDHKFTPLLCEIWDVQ
Sequence of Retinoic acid receptor RXR-alpha (Homo sapiens) (P19793 whole entry, looked up, the tested form may be a part): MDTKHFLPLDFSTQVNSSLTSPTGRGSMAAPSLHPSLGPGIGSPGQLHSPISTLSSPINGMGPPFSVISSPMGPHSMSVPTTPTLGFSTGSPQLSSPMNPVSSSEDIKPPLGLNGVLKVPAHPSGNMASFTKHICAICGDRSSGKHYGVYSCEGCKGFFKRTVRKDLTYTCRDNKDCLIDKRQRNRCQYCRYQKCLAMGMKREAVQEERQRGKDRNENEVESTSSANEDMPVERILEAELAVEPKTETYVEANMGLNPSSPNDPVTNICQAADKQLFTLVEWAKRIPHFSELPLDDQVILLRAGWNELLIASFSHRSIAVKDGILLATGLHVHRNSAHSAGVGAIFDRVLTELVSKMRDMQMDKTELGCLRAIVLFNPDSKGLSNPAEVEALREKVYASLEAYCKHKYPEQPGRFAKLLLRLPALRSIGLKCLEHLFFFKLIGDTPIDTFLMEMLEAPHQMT
Sequence of Nuclear receptor subfamily 1 group I member 2 (Homo sapiens) (O75469 whole entry, looked up, the tested form may be a part): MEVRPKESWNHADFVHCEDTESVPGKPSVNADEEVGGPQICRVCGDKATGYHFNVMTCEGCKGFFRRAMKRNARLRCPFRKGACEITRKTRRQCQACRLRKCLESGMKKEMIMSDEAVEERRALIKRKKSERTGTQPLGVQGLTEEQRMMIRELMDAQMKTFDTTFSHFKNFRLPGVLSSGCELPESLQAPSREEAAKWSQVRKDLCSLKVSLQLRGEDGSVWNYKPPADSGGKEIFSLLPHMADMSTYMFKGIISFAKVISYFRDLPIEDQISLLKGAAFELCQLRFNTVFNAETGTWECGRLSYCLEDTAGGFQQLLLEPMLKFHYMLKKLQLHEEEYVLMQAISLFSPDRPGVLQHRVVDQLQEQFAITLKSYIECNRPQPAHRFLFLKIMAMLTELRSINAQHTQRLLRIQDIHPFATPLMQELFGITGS
Sequence of human RAR-related Orphan Receptor beta (RORb), RORB (gene 6096) (Q92753 whole entry, looked up, the tested form may be a part): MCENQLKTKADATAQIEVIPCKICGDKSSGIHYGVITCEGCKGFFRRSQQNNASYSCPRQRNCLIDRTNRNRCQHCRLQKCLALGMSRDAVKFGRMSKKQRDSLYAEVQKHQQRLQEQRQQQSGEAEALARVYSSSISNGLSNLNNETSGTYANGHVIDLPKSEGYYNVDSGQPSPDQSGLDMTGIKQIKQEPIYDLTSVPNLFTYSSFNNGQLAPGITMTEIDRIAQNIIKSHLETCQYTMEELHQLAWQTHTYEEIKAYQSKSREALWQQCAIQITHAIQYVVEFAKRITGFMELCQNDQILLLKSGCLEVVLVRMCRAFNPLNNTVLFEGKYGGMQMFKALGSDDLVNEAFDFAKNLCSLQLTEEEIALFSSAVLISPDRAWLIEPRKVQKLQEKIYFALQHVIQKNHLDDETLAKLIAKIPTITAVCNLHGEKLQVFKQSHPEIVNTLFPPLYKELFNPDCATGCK
Sequence of Nuclear receptor subfamily 1 group I member 3 (Homo sapiens) (Q14994 whole entry, looked up, the tested form may be a part): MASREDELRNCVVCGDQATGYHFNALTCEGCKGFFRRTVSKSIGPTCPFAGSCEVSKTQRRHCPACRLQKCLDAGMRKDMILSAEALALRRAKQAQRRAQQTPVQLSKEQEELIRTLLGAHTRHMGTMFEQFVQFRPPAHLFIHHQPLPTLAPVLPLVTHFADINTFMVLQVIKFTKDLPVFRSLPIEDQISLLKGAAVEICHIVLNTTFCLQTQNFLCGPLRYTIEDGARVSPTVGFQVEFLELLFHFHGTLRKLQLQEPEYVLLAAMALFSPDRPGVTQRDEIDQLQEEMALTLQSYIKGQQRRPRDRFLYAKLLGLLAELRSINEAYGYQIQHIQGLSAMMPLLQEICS
Sequence of Oxysterols receptor LXR-alpha (Homo sapiens) (Q13133 whole entry, looked up, the tested form may be a part): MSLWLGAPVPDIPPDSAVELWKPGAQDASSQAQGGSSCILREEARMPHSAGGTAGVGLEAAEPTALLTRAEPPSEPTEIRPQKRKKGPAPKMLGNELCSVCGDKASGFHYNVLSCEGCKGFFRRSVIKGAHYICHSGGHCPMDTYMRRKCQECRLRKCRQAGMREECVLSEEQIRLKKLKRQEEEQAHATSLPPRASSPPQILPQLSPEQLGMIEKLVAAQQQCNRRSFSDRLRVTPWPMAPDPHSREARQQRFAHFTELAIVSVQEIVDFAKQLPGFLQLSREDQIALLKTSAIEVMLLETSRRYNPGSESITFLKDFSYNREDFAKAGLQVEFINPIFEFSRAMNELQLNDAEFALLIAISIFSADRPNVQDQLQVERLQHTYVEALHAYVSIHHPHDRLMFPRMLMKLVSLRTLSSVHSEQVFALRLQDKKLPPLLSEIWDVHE
Sequence of human Peroxisome Proliferator-activated Receptor alpha (PPARa), PPARA (gene 5465) (Q07869 whole entry, looked up, the tested form may be a part): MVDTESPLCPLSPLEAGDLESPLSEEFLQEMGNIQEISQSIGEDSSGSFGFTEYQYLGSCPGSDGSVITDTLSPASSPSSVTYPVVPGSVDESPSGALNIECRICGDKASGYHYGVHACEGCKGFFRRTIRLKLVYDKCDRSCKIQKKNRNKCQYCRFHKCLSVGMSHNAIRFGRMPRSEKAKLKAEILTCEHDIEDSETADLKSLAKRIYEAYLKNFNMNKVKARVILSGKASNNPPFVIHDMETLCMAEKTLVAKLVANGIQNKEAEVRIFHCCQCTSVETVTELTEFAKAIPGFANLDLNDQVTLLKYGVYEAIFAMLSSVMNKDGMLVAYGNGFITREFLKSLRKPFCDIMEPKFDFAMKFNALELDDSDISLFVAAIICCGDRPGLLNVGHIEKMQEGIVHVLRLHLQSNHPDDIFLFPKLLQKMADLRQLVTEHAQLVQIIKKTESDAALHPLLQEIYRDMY
Sequence of human RAR-related Orphan Receptor gamma (RORg), RORC (gene 6097) (P51449 whole entry, looked up, the tested form may be a part): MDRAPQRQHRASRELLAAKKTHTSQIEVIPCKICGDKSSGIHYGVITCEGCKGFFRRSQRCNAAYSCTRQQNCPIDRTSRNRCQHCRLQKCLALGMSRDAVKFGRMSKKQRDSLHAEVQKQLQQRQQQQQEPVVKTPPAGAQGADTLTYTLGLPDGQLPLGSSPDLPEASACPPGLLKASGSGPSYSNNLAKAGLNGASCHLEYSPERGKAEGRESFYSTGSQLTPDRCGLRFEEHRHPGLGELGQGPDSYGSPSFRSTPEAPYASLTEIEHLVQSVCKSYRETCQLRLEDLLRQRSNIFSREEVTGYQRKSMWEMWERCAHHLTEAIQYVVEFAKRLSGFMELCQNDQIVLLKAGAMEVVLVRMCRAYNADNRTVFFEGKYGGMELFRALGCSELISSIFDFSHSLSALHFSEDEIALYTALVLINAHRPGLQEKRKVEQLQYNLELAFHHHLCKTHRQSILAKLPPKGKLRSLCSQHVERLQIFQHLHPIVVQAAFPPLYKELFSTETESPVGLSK
Sequence of human Peroxisome Proliferator-activated Receptor delta (PPARd), PPARD (gene 5467) (Q03181 whole entry, looked up, the tested form may be a part): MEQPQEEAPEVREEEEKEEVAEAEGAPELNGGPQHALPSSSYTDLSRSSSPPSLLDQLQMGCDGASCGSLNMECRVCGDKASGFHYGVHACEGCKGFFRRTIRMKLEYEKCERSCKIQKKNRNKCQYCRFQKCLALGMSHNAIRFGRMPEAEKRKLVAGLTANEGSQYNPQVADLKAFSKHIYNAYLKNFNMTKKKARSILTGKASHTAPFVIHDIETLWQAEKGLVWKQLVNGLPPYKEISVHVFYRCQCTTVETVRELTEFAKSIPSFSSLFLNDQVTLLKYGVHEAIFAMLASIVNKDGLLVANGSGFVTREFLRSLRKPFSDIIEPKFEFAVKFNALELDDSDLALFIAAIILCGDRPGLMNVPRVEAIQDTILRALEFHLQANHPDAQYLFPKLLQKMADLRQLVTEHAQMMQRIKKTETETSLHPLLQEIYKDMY
Sequence of Nuclear receptor subfamily 4 group A member 2 (Homo sapiens) (P43354 whole entry, looked up, the tested form may be a part): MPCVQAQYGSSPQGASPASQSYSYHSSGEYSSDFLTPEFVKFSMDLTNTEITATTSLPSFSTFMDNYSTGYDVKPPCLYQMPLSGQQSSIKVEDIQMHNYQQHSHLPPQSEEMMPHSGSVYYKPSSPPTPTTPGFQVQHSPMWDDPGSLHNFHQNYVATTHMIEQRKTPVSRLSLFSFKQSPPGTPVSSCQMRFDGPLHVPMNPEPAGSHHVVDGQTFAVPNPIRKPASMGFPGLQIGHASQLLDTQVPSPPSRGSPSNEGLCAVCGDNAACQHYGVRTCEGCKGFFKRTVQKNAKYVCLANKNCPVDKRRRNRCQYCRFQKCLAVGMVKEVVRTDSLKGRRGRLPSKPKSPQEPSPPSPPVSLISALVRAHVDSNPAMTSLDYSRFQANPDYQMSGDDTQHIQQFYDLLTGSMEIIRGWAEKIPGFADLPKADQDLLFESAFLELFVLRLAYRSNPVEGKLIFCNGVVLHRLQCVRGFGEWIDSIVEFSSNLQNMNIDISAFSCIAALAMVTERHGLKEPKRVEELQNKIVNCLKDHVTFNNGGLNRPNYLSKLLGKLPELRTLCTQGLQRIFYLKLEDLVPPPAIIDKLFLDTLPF

Regarding `CCC(C)c1cc([N+](=O)[O-])cc([N+](=O)[O-])c1OC(=O)C=C(C)C` (stereo not drawn), the AC50 – broadly, the concentration at which the activity in the assay is half-maximal – in assay [1] was 26.5 µM (active). Further, the outcome in assay [2], in [3], in [4], in [5], in assay [6] and in assay [7] was inactive.
For `O=c1c2ccccc2c(=O)c2c1cc(Cl)c1[nH]c3c([nH]c12)c(Cl)cc1c(=O)c2ccccc2c(=O)c13`, the call in [1], in assay [2], in assay [4], in assay [5], in assay [9] and in assay [10] was inactive. Further, the compound was called inactive in assay [11] and in assay [7]. Also, the AC50 in assay [8] was 10.1 µM (active).
Turning to `Nc1ccc(-c2ccc(N)c(N)c2)cc1N`, the result in [12], in assay [1], in assay [5], in assay [10], in assay [11] and in assay [13] was inactive. Besides, the compound was classed as inactive in assay [6].
Take `Cc1ccc(C)c2ccccc12`: the compound was called inactive in assay [1], in assay [14], in assay [2], in [15], in assay [16] and in [4]. Moreover, the call in assay [17], in assay [5], in [9] and in assay [11] was inactive.
With `O=[N+]([O-])c1cc(C(F)(F)F)c(Cl)c([N+](=O)[O-])c1Cl`, the compound was called inactive in [1], in [16] and in assay [8]. Moreover, the half-maximal activity concentration (AC50) is 33.4 µM (active) in [3]; 52.5 µM (active) in assay [17]; 41.1 µM (active) in assay [5]; 7.97 µM (active) in assay [10]; 35.6 µM (active) in assay [7].
As for `COc1cc(OC)nc(Oc2cccc(Oc3nc(OC)cc(OC)n3)c2C(=O)O)n1`, the result in [1], in [14], in [2], in assay [15], in assay [16] and in assay [4] was inactive. For the same compound, the result in [17], in assay [5], in assay [9], in [18] and in assay [19] was inactive.
As to `[CH3][Sn]([CH3])([Cl])[Cl]`, the compound was classed as inactive in assay [12], in [14], in assay [2], in assay [15], in assay [16] and in [4]. Moreover, the compound was classed as inactive in assay [5], in assay [8], in assay [9], in assay [10] and in assay [13].
